Measurements taken from PubChem BioAssay AID1626 (SRMLSC, 2009).
The campaign covered roughly 220,000 compounds. About 2,000 (0.91%) were called active. Inconclusive results (about 2%) are left out. The list is a sample of the results. Entries with a potency or affinity are not part of this list. A number with no mark means an inactive call. No stated cut-off is given here; in the data, inconclusive means inhibition above about 80% without an active follow-up result; inactive means below that; test concentration not stated here.

Assay: M. tuberculosis H37Rv growth inhibitors, H37Rv strain (AID 1626);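 further: bacteria incubated seven days before Alamar blue readout; 0% = bacteria only wells and 100% = bacteria with antibiotic wells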
Details: stronger effect = higher value, concentration not given here
In the case of `CN1CCN(C(=O)c2cc3nc(-c4ccc(F)cc4)cc(C(F)(F)F)n3n2)CC1`, the inhibition is reported as -1.56%. `CC(C)OP(=O)(OC(C)C)C(O)c1ccc(Br)cc1` (stereo unspecified) showed an inhibition of -5.46%. `O=S(=O)(c1ccc(Cl)s1)N1CCC(Cc2ccccc2)CC1` showed an inhibition of -5.95%. For `O=C(Nc1cccc([N+](=O)[O-])c1)c1ccc(N2CCCC2=O)cc1`, the inhibition was 3.44%. In the case of `COc1cc(C(=O)NNC(=O)c2ccoc2C)cc(OC)c1OC`, the inhibition is reported as -3.54%. With `COc1ccc(C)cc1NC(=O)COC(=O)C1CCN(C(=O)c2ccc(Cl)cc2)CC1` the inhibition was 3.93%. With `Cc1ccc(NC(=O)Cn2c(O)c(N=NC(=O)c3ccncc3)c3ccccc32)cc1` the inhibition was -1.42%. For `O=C(C1CCCCC1)N1CCN(C(=O)C2CCCCC2)CC1`, the inhibition was -1.95%. Work on `CCc1c(C)c(C#N)c2[nH]c3ccccc3n2c1=S` yielded an inhibition of -5.86%. In the case of `CCc1cc(=S)n2c([nH]c3ccccc32)c1C#N`, the inhibition is reported as -2.47%. For `Cc1c(CCC(C)C)c(=O)n2c([nH]c3ccccc32)c1C#N`, the inhibition was 5.47%. Compound `Cc1c(CCC(=O)O)c(=O)n2c([nH]c3ccccc32)c1C#N` has an inhibition of -32.2%. Compound `COc1c(O)ccc2cnn(-c3ccccc3C)c(=O)c12` has an inhibition of -8.74%. Compound `CC1CC(C)CN(CC(O)COCCOc2ccc(Br)cc2)C1` (stereo unspecified) has an inhibition of 0.51%. `CCCCN1CC[C@H]2C=CC[C@@H](C(=O)Nc3ccccc3)[C@H]2C1=O` gave an inhibition of -7.03%. With `Cn1c(-c2ccccc2)cc(=O)c2ccccc21` the inhibition was 1.71%. With `[O-][n+]1onc2c3ccnnc3ccc21` the inhibition was 58.6%. Compound `c1ccc(-c2cc3c(ccc4nonc43)nn2)cc1` has an inhibition of -7.6%. `COc1ccc2c(c1)c(=O)cc(-c1ccccc1)n2C` showed an inhibition of -2.37%. Work on `CCCCCC(=O)N/N=C(\C)c1ccc(N2CCCCC2)cc1` yielded an inhibition of -2.51%. With `CCOc1ccc2cc(C3CC(c4ccco4)=NN3S(C)(=O)=O)c(=O)[nH]c2c1` (stereo unspecified) the inhibition was 0.83%. `COc1ccccc1OCCSc1nc2ccccc2n1CCO` gave an inhibition of -6.33%. `O=C1CC(NCc2ccc(F)cc2)C(=O)N1c1ccccc1` (stereo unspecified) gave an inhibition of -1.25%. Work on `CCOC(=O)N1CCN(C(=O)C2CCN(S(=O)(=O)c3ccc(C)cc3)CC2)CC1` yielded an inhibition of -7.16%. For `COc1ccccc1-n1c(SCC(=O)N2CCOCC2)nc(O)c(Cc2ccccc2)c1=O`, the inhibition was -3.87%. `C[C@@H]1C=C[C@](Cc2ccccc2)(C(=O)NCC2CC2)N1C(=O)c1ccccc1` showed an inhibition of -23%. Work on `COc1cc2c(cc1NC(=O)COc1ccccc1OC)oc1ccccc12` yielded an inhibition of 0.28%. In the case of `COc1cc2c(cc1NC(=O)c1ccc3c(c1)OCO3)oc1ccccc12`, the inhibition is reported as -1.46%. Work on `COc1ccccc1NC(=S)NCc1ccc2c(c1)OCO2` yielded an inhibition of 7.62%. Compound `COc1ccccc1CC(=O)Nc1cc2oc3ccccc3c2cc1OC` has an inhibition of -9.4%. `O=C(CN(C(=O)Cn1nnc(-c2ccc(F)cc2)n1)C1CCCC1)NC1CCCC1` showed an inhibition of 0.92%. `O=[N+]([O-])c1ccc(N2CCN(C(=S)c3cccc([N+](=O)[O-])c3)CC2)cc1` gave an inhibition of 1.74%. `CCN(C1CCCCC1)S(=O)(=O)c1ccc(C(=O)O)cc1` showed an inhibition of -11.6%. Compound `CCO[C@H]1OC(C(=O)N2CCOCC2)=C[C@@H](c2ccccc2)[C@@H]1CCCO` has an inhibition of 0.78%. With `Cc1ccccc1OCCn1cc(C(=O)C(=O)N2CCOCC2)c2ccccc21` the inhibition was 5.53%. Work on `O=C(CO/N=C/c1ccccc1Cl)N1CCCc2ccccc21` yielded an inhibition of 4.05%. In the case of `COc1ccccc1N1CCN(C(=O)C(Sc2ccccc2)c2ccccc2)CC1` (stereo unspecified), the inhibition is reported as -2.82%. For `CCOC(=O)c1csc(COc2ccccc2Cl)n1`, the inhibition was -4.66%. `Cc1nc(-c2cc(-c3nc(-c4ccc(C(F)(F)F)cc4)no3)no2)cs1` showed an inhibition of 7.08%. In the case of `CCC(=O)NNC(=O)c1cc(COc2cc(Cl)cc(Cl)c2)on1`, the inhibition is reported as 13.9%. `CCOC(=O)c1csc(NC(=O)COc2ccc(Cl)cc2Cl)n1` gave an inhibition of -7.94%. For `CC(=O)c1csc(COc2ccc(Cl)cc2)n1`, the inhibition was -4.98%. Compound `CC(C)NC(=O)NNC(=O)c1cc(COc2cc(Cl)cc(Cl)c2)on1` has an inhibition of -6.1%. Compound `Cc1onc(C(=O)NN)c1-c1csc(COc2ccc(Cl)cc2)n1` has an inhibition of -10.6%. Work on `CCOC(=O)c1sc(-c2ccc(C(F)(F)F)cc2)nc1O` yielded an inhibition of -1.38%. In the case of `O=C(/C=C/c1ccccc1[N+](=O)[O-])N1CCN(c2ccccc2F)CC1`, the inhibition is reported as 4.82%. With `O=C(O)c1ccc(S(=O)(=O)N2CCC(c3nc(-c4ccccc4Cl)no3)CC2)cc1` the inhibition was -8.76%. In the case of `O=C(COC(=O)/C=C/c1ccc(Br)o1)Nc1ccccc1F`, the inhibition is reported as 8.52%. `Cc1ccc(C2=NC(=O)/C(=C/c3cc(O)c(O)c(Br)c3)S2)cc1` showed an inhibition of -2.49%. Compound `Cn1ncc2c(NCc3cccc(C(F)(F)F)c3)c(C(=O)O)cnc21` has an inhibition of -1.6%. In the case of `CCN(CC)C1CCN(C(=O)CCc2nnc(CCCCc3ccccc3)o2)C1` (stereo unspecified), the inhibition is reported as -6.99%. `Cc1csc2c(N3CCN(C(=O)c4ccc(C(C)(C)C)cc4)CC3)ncnc12` showed an inhibition of 5.47%. `CCCC(=O)Nc1cc(-c2nn(C)c(=O)c3ccccc23)ccc1N1CCOCC1` gave an inhibition of -6.76%. In the case of `CCCn1c(N)c(C(=O)CN2CCc3ccccc3C2)c(=O)n(C)c1=O`, the inhibition is reported as 0.315%. For `CC(=O)Nc1ccc(OCC(O)Cn2c(C)nc3ccccc32)cc1` (stereo unspecified), the inhibition was 5.23%. `O=C(OC1CCCCC1=O)c1cc(Cl)ccc1[N+](=O)[O-]` (stereo unspecified) gave an inhibition of -3.33%. `Cc1ccc(NC2(c3nnnn3-c3c(C)cccc3C)CCCCC2)cc1` gave an inhibition of 16.4%. Compound `CCOC(=O)c1csc(COc2ccc(OC)cc2)n1` has an inhibition of -4.8%. Work on `CC(=O)c1csc(COc2ccccc2)n1` yielded an inhibition of -10.3%. `Cc1cccc2nc(CSc3nnc(N)s3)cn12` gave an inhibition of 0.64%. Compound `Cc1ccc(C(=O)N/C(=C/c2ccc(-c3ccc(Br)cc3)o2)C(=O)NC2CCS(=O)(=O)C2)cc1` (stereo unspecified) has an inhibition of 2.02%.
